# Test results as given in PubChem BioAssay (NCI).
# About 83,000 compounds went through this panel and 20% of them were active in at least one assay; those are over-represented in the sample as a whole.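 The endpoint reported here, percent growth, reads 100 for growth as untreated, 0 for no net growth and -100 for all cells dead.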 Values without a mark were called inactive. The source made the active and inactive calls. The calls were made as follows: active = growth percent below 10; inactive = the rest.
# Key:
# Assay in all cases: NCI-60 one-dose screen, 48 h (100 = growth as untreated, 0 = no growth, -100 = all killed)
# Details in all cases: 10 µM unless noted
# NCI-H23 lung = tested on: NCI-H23 lung
# NCI-H226 lung = tested on: NCI-H226 lung
# HOP-62 NSCLC = tested on: HOP-62 NSCLC
# NCI-H460 lung = tested on: NCI-H460 lung
# HOP-92 NSCLC = tested on: HOP-92 NSCLC
# NCI-H522 lung = tested on: NCI-H522 lung
# A549/ATCC NSCLC = tested on: A549/ATCC NSCLC
# 786-0 renal = tested on: 786-0 renal
# COLO 205 colon = tested on: COLO 205 colon
# DU-145 prostate = tested on: DU-145 prostate
# K-562 leukemia = tested on: K-562 leukemia
# MALME-3M melanoma = tested on: MALME-3M melanoma
# MDA-MB-231 breast = tested on: MDA-MB-231 breast
# RXF 393 renal = tested on: RXF 393 renal
# SF-268 CNS = tested on: SF-268 CNS
# SF-295 CNS = tested on: SF-295 CNS
# SF-539 CNS = tested on: SF-539 CNS
# UACC-257 melanoma = tested on: UACC-257 melanoma
# M14 melanoma = tested on: M14 melanoma
# NCI-H322M lung = tested on: NCI-H322M lung
Structure (SMILES),growth (NCI-H23 lung),growth (NCI-H226 lung),growth (HOP-62 NSCLC),growth (NCI-H460 lung),growth (HOP-92 NSCLC),growth (NCI-H522 lung),growth (A549/ATCC NSCLC),growth (786-0 renal),growth (COLO 205 colon),growth (DU-145 prostate),growth (K-562 leukemia),growth (MALME-3M melanoma),growth (MDA-MB-231 breast),growth (RXF 393 renal),growth (SF-268 CNS),growth (SF-295 CNS),growth (SF-539 CNS),growth (UACC-257 melanoma),growth (M14 melanoma),growth (NCI-H322M lung) [%]
O=S(=O)(NCCNc1nccc(-c2c(-c3ccc(F)c(O)c3)nc3sccn23)n1)c1ccc(Cl)cc1,42.1%,24.2%,60.2%,27%,45%,22.2%,25.7%,38.3%,17.6%,44%,15.7%,20.6%,50.1%,25%,32.3%,29.5%,43%,32.9%,27.5%,
Cc1ccc(S(=O)(=O)c2nc(-c3ccccc3)oc2SCC(N)=O)cc1,96.8%,98.1%,98.3%,104%,83.2%,76.3%,96.7%,95%,,101%,88.2%,98.9%,104%,99%,90%,98.9%,97.2%,113%,97.1%,
C#Cc1cccc(NC(=O)C2CCCCN2C(=O)CCl)c1 (stereo not given),-76.1% [8.25 µM] (active),-53.4% [8.25 µM] (active),26.6% [8.25 µM],10.9% [8.25 µM],-54.2% [8.25 µM] (active),-57% [8.25 µM] (active),36.5% [8.25 µM],-72.9% [8.25 µM] (active),-52.5% [8.25 µM] (active),-33.8% [8.25 µM] (active),2.41% [8.25 µM] (active),-86.7% [8.25 µM] (active),-62% [8.25 µM] (active),-87.8% [8.25 µM] (active),-53.2% [8.25 µM] (active),52.4% [8.25 µM],-91.1% [8.25 µM] (active),-0.384% [8.25 µM] (active),-41.9% [8.25 µM] (active),
Cn1c(=O)c2[nH]c(SC/C(=N/O)c3ccc(Br)cc3)nc2n(C)c1=O,35.7%,-7.02% (active),8.56% (active),20.9%,-72.9% (active),-14.5% (active),60.4%,-68.6% (active),110%,68.4%,67.1%,20%,-5.9% (active),-73.4% (active),50%,13.9%,-53.6% (active),84%,58.8%,
O=S(O)c1cc(Cl)cc(Cl)c1OCc1ccccc1,101%,94.5%,101%,101%,87.6%,96.2%,90.2%,102%,105%,109%,106%,99.8%,107%,97.3%,101%,108%,103%,90.8%,101%,
O=C(/C=C/c1cn(-c2ccccc2)nc1-c1ccccc1)CCC(=O)NO,99.3%,93.9%,93.3%,,109%,79.5%,,97.3%,107%,112%,99.6%,104%,105%,102%,97%,96.1%,113%,92.7%,100%,106
O=C(/C=C/c1ccco1)Nc1ncc(Cc2cc(Cl)ccc2Cl)s1,33.4%,39.4%,17.8%,3.88% (active),72.4%,-4.32% (active),19.8%,31.4%,-14.2% (active),13.9%,7.9% (active),49%,47.4%,-2.79% (active),44%,9.56% (active),-18.8% (active),38.8%,6.81% (active),
COc1ccc(Nc2ncc(I)c(NCCCNC(=O)C3CCC3)n2)cc1,8.39% (active),5.32% (active),-21.3% (active),8.88% (active),-7.19% (active),52.2%,-37.6% (active),9.69% (active),-59.3% (active),16.3%,25.7%,41%,-45.4% (active),-84.1% (active),14.7%,20.8%,-34.5% (active),75.3%,43%,
